Compounds without any hit were thinned out: in the full panel of roughly 83,000, 20% have a hit.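 Cell lines were cultured in 96-well plates, exposed to a single compound concentration, and assessed for percent growth 48 hours later.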 Active and inactive are the calls of the source.

This test relates to KM12 colon. Nature of the test: NCI-60 one-dose screen, 48 h (100 = growth as untreated, 0 = no growth, -100 = all killed). The note with it: 10 µM unless noted. How it is done:
Growth inhibition of the KM12 human tumor cell line is measured as a screen for anti-cancer activity. Cells are grown in 96 well plates and exposed to the test compound for 48 hours. Compounds are tested at a single concentration, which is 10^-5 M for most compounds. The reported endpoint is percent growth (GI% or GIPRCNT), where numbers from 0 - 100% represent growth inhibition, and numbers from -100% - 0 represent cell death. For example, a value of 40 represents 60% growth inhibition. A value of 0 means no net growth occurred over the course of the experiment. A value of -40 indicates 40% of cells at the beginning of the experiment died by the end of the experiment. A value of -100 means all cells are dead at the end of the experiment.
NCI-60 Human Tumor Cell Lines Screen was performed using the standard one-dose NCI protocol, which is described in more detail at https://dtp.cancer.gov/discovery_development/nci-60/default.htm.
Compounds with GIPRCNT values below 10 were considered active. Activity score was based on GIPRCNT using the following formula: […]
Score is 0 for GIPRCNT values of 100 or above, 50 for GIPRCNT values of 0, and 100 for GIPRCNT values of -100.
For the compound `CCOc1cc(\C=N/N=C(N)/C(N)=N\N=C/c2ccc(O)c(OCC)c2)ccc1O`, the growth was 101% (inactive).
The same measure for `Cn1cc(-c2nc(-c3c[nH]c4ccncc34)cs2)c2cc(F)ccc21`: -95.1% (active); for `NCCCCCNc1noc(Cc2c[nH]c3cc(Br)ccc23)n1`: 23.9% (inactive).
The same measure for `O=CN1N=C(c2cccc(Nc3ccncc3)c2)CC1c1ccc2c(c1)OCO2` (stereo not given): 98.4% (inactive); for `COc1cccc(C2C3=C(COC3=O)N(CCO)c3cc4c(cc32)OCCO4)c1` (stereo not given): -11.8% (active).
The same measure for `COc1cc(NC(=O)c2cncnc2Nc2ccc3c(ccn3Cc3cccc(F)c3)c2)cc(OC)c1`: 34.8% (inactive).
As to `CC1(C)CC(=O)C2=C(C1)OC(C(=O)c1ccccc1)C2c1cccc(Oc2ccccc2)c1` (stereo not given), the growth is 37.7% (inactive).
Consider `COc1nc2ccccc2cc1/C=[N+](\[O-])c1ccccc1`, for which the growth was 84% (inactive).
The figure for `N#Cc1c(-c2ccc(F)cc2)cc(-c2cccc(Cl)c2)[nH]c1=O` is 56.1% (inactive); for `CC(C)=CCC[C@](C)(O)C1CC[C@]2(C)[C@@H]1CC[C@@H]1[C@@]3(C)CC/C(=N\OCCC#N)C(C)(C)[C@@H]3CC[C@]12C` (stereo not given in full) it is 84.7% (inactive).
The same measure for `c1ccc2[nH]c(-c3ccc(-c4nccc5c4[nH]c4ccccc45)cc3)nc2c1`: 76.6% (inactive); for `O=C(CNc1ncco1)Nc1ccc(S(=O)(=O)c2ccc(NC(=O)CNc3ncco3)cc2)cc1`: 94.8% (inactive).
As for `C=C(C)[C@@H]1CC[C@]2(COCCCNCCCN)CC[C@]3(C)[C@H](CC[C@@H]4[C@@]5(C)CC[C@H](OCCCN)C(C)(C)[C@@H]5CC[C@]43C)[C@@H]12`, the growth is -89.8% (active).
`CCOC(=O)/C(=C/c1ccc([N+](=O)[O-])cc1)C(=O)c1ccccc1`: the growth was 29.5% (inactive).
The figure for `Nc1nc(=O)n([C@H]2CC=C(CO)O2)cc1F` is 103% (inactive).
The figure for `CC/C(=C(/c1ccc(Cl)cc1)c1ccc(OCCN2CCCCCC2)cc1)c1ccccc1` is 55% (inactive).
The same measure for `CCOC(=O)c1c(NC(=S)Nc2ccc([N+](=O)[O-])cc2)sc2c1CCCCC2`: 72.2% (inactive); for `COc1ccc(C(=O)/C=C/Nc2cc(-c3ccccc3)nn2-c2ccccc2)cc1`: 99.9% (inactive).
In the case of `CCOC(=O)CC1CSC(N/N=C/c2ccc(O)cc2)=N1` (stereo not given), the growth is 100% (inactive).
On to `COc1ccc(C(=O)/C=C/c2ccc(C)cc2)cc1S(N)(=O)=O`, for which the growth was 44.3% (inactive).
With `COc1cc2c(c(OC)c1OC)CCC(c1cccc(C(=O)Nc3ccccc3Br)c1)O2` (stereo not given), the growth is 101% (inactive).
The same measure for `C1=C2CCCC3=Cc4ccccc4OC23Oc2ccccc21`: 19.8% (inactive); for `N/C(=N\c1nc2ccccc2s1)NC(=O)Nc1ccccc1`: 25.4% (inactive); for `COc1cc(CNC(=O)CCCC/C=C/C(C)C)ccc1OCc1cn(-c2ccc(C(F)(F)F)cc2)nn1`: 81.2% (inactive).
The figure for `Cc1nc2c(c(-c3ccccc3)n1)Cc1c(ccc3ccccc13)O2` is 89.1% (inactive).
Turning to `C=CCn1c(SCC(=O)Nc2ccc(C(=O)/C=C/c3ccc(Cl)cc3)cc2)nnc1-c1ccccc1`, the growth is 85.2% (inactive).
The figure for `C#CCOC(=O)C(N)CSSCC(N)C(=O)O` (stereo not given) is 108% (inactive); for `C=C(C)[C@@H]1CC[C@]2(COC(=O)c3cccnc3)CC[C@]3(C)[C@H](CC[C@@H]4[C@@]5(C)CCCN(C(=O)c6cccnc6)C(C)(C)[C@@H]5CC[C@]43C)[C@@H]12` it is 31.2% (inactive).
The same measure for `CCCCCCC/C=N/NC(=O)c1ccc(-n2cc(-c3ccccc3)nn2)cc1`: 86.8% (inactive); for `CCCCCCCCCCCCCCCCCCOc1ccccc1CC(=O)OCC[N+]1(C)CCCCC1`: 86.5% (inactive).
As for `COc1cc2c(cc1-c1c(C)noc1C)ncc1nc(C3CCOCC3)n(C3CCC(OC(F)F)CC3)c12` (stereo not given), the growth was 44.3% (inactive).
As to `Cc1[nH]c(C(=O)Nc2ccccc2OC2CCNC2)c(Cl)c1Cl` (stereo not given), the growth is 84.2% (inactive).
The figure for `O=C(Cn1cc(CSc2nc3ccccc3o2)nn1)Nc1ccc([N+](=O)[O-])cc1` is 94.8% (inactive).
The same measure for `Cc1csc(Nc2nc(-c3cccc(Cl)c3)nc(C(Cl)(Cl)Cl)n2)n1`: 13.8% (inactive); for `COc1cc(/C=C/C(=O)c2ccc(-n3cc(CN4CCN(c5cc6c(cc5F)c(=O)c(C(=O)O)cn6C5CC5)CC4)nn3)cc2)cc(OC)c1OC`: 87.1% (inactive); for `O=C1C=CC2(O)OC(c3ccccc3)CC(=O)C2=C1O` (stereo not given): 15.9% (inactive).
The figure for `C=CC(=O)NCc1cccc(Nc2ncc(Br)c(NCCCNC(=O)C3CCC3)n2)c1` is 4.95% (active); for `CC(C)C(=O)Nc1ncc(C(=O)NCCN(Cc2ccccc2)C(=O)c2ccc(S(=O)(=O)Nc3ccccc3)cc2)s1` it is 105% (inactive).
Regarding `COc1ccc(-c2csc(NC(=O)CSc3nc(C)cc(=O)[nH]3)n2)cc1`, the growth was 100% (inactive).
The figure for `Oc1cccc2c1NCCC2` is 20.7% (inactive).

(Values after PubChem BioAssay (NCI).)
